# Experimental data as given in PubChem BioAssay AID2517 (National Center for Advancing Translational Sciences (NCATS), 2010).
# “And” between values parts separate entries of the source, which are not always exact repeats. Equal values may be shown once. The campaign covered roughly 350,000 compounds. About 1,200 (0.34%) were called active. Roughly 3% stayed inconclusive and do not appear here. The call rests on the fitted dose curve; in most records, active means well fitted inhibition curve with a large enough effect; inconclusive means small, poorly fitted or top-dose-only effect; inactive means no such curve, though single readings can be large or run the other way. The entries come from a sample that favours actives as a whole. Where a structure was tested more than once in an assay, its records may differ in their call.
# Biological target: DNA repair nuclease/redox regulator APEX1 (Homo sapiens) (UniProt P27695)
# Assay: qHTS Assay for Inhibitors of the Human Apurinic/apyrimidinic Endonuclease 1 (APE1); further: nearly all actives have a fitted effect of over 55% in size;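 on activity change, negative = inhibition: plate controls were vehicle for no effect and reference inhibitor for full effect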
# Conditions: recombinant APE1, TAMRA/BHQ-2 abasic DNA cleavage fluorescence; series mostly up to 65.8 µM; activity change, negative = inhibition: at the top concentration
# Source text: The apurinic/apyrimidinic endonuclease APE1 is the primary mammalian enzyme responsible for the removal of abasic (or AP) sites in DNA and functions centrally in the base excision DNA repair (BER) pathway. […] Thus, targeting APE1 could improve the efficacy of current treatment paradigms by promoting selective sensitization or protection of diseased and normal cells, respectively.
# Inhibition of APE1 activity was screened by utilizing double-stranded short substrate containing tetrahydrofuran (THF) abasic site labeled with rhodamine-type fluorophore (TAMRA) at the 5'-end and with non-fluorescent Black Hole Quencher-2 (BHQ-2) at the opposing 3'-end. An increase in the fluorescence intensity due to incision of the abasic site by APE1 was used to measure the enzyme activity.
# NIH Chemical Genomics Center [NCGC]
# NIH Molecular Libraries Probe Centers Network [MLPCN]
# Assay Provider: David M. Wilson, III, National Institute on Aging, NIH
# Three uL of enzyme solution (0.75 nM APE1 final concentration) was dispensed to 1536-well Greiner black solid bottom plates. […] The plates were incubated for 15 min at room temperature, and then 1 uL of substrate solution (50 nM final concentration of TAMRA/BHQ-2) was added to start the reaction. The plates were immediately transferred into ViewLux High-throughput CCD imager (Perkin-Elmer) in order to measure the reaction progress in kinetic mode (three reads every 60 seconds) using 525 nm excitation and 598 nm emission fluorescence protocol. The fluorescence intensity difference between the third and the first time points was used to compute reaction progress. Results were normalized to buffer only columns and NSC13755 positive controls and negative control DMSO treated wells.
# Potency means the concentration at half of the fitted maximal effect.
# Sequence of DNA repair nuclease/redox regulator APEX1 (Homo sapiens) (P27695 whole entry, looked up): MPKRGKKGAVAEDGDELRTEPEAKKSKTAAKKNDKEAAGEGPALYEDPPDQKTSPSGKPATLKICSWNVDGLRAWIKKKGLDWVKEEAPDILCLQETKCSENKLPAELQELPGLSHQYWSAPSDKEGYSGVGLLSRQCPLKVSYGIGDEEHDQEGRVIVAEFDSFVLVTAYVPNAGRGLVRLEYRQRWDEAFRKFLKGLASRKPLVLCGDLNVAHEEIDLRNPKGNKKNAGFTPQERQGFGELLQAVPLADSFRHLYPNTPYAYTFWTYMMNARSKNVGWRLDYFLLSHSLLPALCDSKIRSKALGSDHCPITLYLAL
SMILES,Potency,"activity change, negative = inhibition"
C[C@H]1C/C=C/[C@@H]2[C@@H]3O[C@]3(C)[C@@H](C)[C@H]3[C@H](Cc4ccccc4)NC(=O)[C@]32OC(=O)O/C=C/[C@](C)(O)C1=O,,13.1% (inactive)
CC(CCn1cccn1)NC(=O)CCc1nnc(CCc2ccccc2)o1 (stereo not given),,15.7% (inactive)
CCCCCCCCCCCCN=C(N)N,,-1.22% (inactive)
CC(C)(c1ccccc1)c1ccc(O)cc1,,-2.65% (inactive)
C[C@]12CC[C@@H]3C(=CCc4cc(O)ccc43)[C@@H]1CCC2=O,,3.5% [at 21 µM] (inactive)
ClC(Cl)=C(Cl)C(Cl)=C(Cl)Cl,,-1.33% (inactive)
COc1ccc(N2C(=O)/C(=C/c3ccco3)C(=O)NC2=S)cc1,0.67 µM (active),
Cc1cc(-c2n[nH]c(=S)n2-c2ccc(C)c(C)c2)no1,,9.88% (inactive)
Cc1nc(SCC(=O)NC2CCCC2)[nH]c(=O)c1C,,63.8% [at 12.4 µM] (inactive)
CC(C)Nc1nc(Cl)nc(NC(C)C)n1,inactive and 22.4 µM (active),
N#CC(C#N)=Cc1cc(O)c(O)c([N+](=O)[O-])c1,5.62 µM (active),
CC[N+](C)(CC)CCC[n+]1c(-c2ccccc2)c2cc(N)ccc2c2ccc(N)cc21,2.12 µM (active),
CC(C)CC(C)Nc1ccc(Nc2ccccc2)cc1 (stereo not given),,1.5% (inactive)
CC(=O)c1ccc(-c2ccc(Cn3c(C)nc4cc(N)c(C)nc43)cc2)cc1,,7.33% (inactive)
CCN(CC)c1nc(C)cc(OP(=S)(OC)OC)n1,,-3.65% (inactive)
C=CC#N,,3.46% (inactive)
CCOc1cc(N2CCOCC2)c(OCC)cc1NC(=O)C1=NN(c2cccc(C)c2)C(=O)CC1,,16.6% (inactive)
CC(C)(C)C(O)(CCc1ccc(Cl)cc1)Cn1cncn1 (stereo not given),,1.98% (inactive)

SMILES,Potency,"activity change, negative = inhibition"
O=c1cc(-c2ccc(O)cc2)oc2c([C@@H]3O[C@H](CO)[C@@H](O)[C@H](O)[C@H]3O)c(O)cc(O)c12,8.91 µM (active),
Cc1c(C(=O)O)cccc1-n1c(C)cc(/C=C2\C(=O)NC(=O)N(c3ccc4c(c3)OCO4)C2=O)c1C,14.1 µM (active),
CCc1ccc(C2C(C#N)=C(N)Oc3n[nH]c(CC(=O)OC)c32)cc1 (stereo not given),,16.6% (inactive)
CN(C)C1C(=O)C(C(N)=O)=C(O)[C@@]2(O)C(=O)C3=C(O)c4c(O)cccc4[C@@](C)(O)C3C[C@@H]12 (stereo not given in full),,-13.5% (inactive)
CCC12CCN(CCc3ccccc3)CC1Oc1c(O)cccc12 (stereo not given),,15% (inactive)
Clc1ccccc1,,0.279% (inactive)
C=CCOC(=O)c1ccccc1C(=O)OCC=C,inactive,
ClCCBr,,5.56% (inactive)
CCCCC#N,,9.97% (inactive)
O=C(OCC1O[C@@H](OC(=O)c2cc(O)c(O)c(O)c2)[C@@H](OC(=O)c2cc(O)c(O)c(O)c2)[C@@H](OC(=O)c2cc(O)c(O)c(O)c2)[C@@H]1OC(=O)c1cc(O)c(O)c(O)c1)c1cc(O)c(O)c(O)c1 (stereo not given in full),0.0112 µM (active),
N#CCCCl,inactive,
N#Cc1cc(Br)c(O)c(Br)c1,,2.28% (inactive)
CC(=O)[O][Sn]([c]1ccccc1)([c]1ccccc1)[c]1ccccc1,,-9.07% (inactive)
CC(Cl)Cl,,23.6% (inactive)
Cc1ccnc(-n2c(C)cc(/C=C3\C(=O)NC(=S)N(C)C3=O)c2C)c1,,0.699% (inactive)
NCCCCC(N)C(=O)O (stereo not given),,13.8% (inactive)
CC(C)COC(=O)n1c(=O)oc2ccc(S(=O)(=O)N3CCCCC3)cc21,,14.5% (inactive)
